For one sequence, binding signal results are on record in PMC7862700, “An all-to-all approach to the identification of sequence-specific readers for epigenetic DNA modifications on cytosine”.

Holding throughout (assay): DAPPL (digital affinity profiling via proximity ligation, sequencing); 10 mM Tris-HCl pH 7.5, 50 mM NaCl, 1 mM DTT, 4% glycerol, room temperature, 30 min; GST-TFs on glutathione beads, 16-mer random dsDNA library, 0.1% formaldehyde crosslink after washing; high values mean tight binding
The target in one assay is T1, FLI1 (Homo sapiens, UniProt Q01543 1-452).
T1 sequence: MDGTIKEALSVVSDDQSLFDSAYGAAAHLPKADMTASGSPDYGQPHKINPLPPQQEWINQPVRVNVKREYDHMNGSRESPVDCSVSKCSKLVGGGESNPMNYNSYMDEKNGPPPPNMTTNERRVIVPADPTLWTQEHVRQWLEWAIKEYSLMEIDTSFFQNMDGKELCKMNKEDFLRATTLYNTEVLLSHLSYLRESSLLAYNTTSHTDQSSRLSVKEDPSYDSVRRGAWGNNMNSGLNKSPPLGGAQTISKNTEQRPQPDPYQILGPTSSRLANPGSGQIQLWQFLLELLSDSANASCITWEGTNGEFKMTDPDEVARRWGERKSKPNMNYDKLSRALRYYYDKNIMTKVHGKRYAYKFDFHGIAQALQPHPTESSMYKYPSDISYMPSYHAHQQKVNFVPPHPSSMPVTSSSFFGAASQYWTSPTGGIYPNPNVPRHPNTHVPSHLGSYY
To be noted: protein: recombinant; tags: N-terminal GST; dsDNA, one strand shown. The gist of the method:
(§1)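 Beads coated with glutathione captured GST-fused human transcription factors that had been expressed in yeast, and the factors were then given DNA barcodes and pooled with a tag-only sample. The pools were incubated with 200 nmole of a random double-stranded 16-mer DNA library in Tris/NaCl/DTT/glycerol buffer for 30 min at room temperature, washed, crosslinked with 0.1% formaldehyde and proximity-ligated with BsaI/T4 ligase at 37 °C for 1 h. PCR amplification and Illumina NextSeq500 sequencing came last. Binding signal is each hexamer's read frequency for a factor divided by its frequency for the tag-only sample.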

The target of the next assay is T2, ELK1 (Homo sapiens, UniProt P19419 1-428).
T2 sequence: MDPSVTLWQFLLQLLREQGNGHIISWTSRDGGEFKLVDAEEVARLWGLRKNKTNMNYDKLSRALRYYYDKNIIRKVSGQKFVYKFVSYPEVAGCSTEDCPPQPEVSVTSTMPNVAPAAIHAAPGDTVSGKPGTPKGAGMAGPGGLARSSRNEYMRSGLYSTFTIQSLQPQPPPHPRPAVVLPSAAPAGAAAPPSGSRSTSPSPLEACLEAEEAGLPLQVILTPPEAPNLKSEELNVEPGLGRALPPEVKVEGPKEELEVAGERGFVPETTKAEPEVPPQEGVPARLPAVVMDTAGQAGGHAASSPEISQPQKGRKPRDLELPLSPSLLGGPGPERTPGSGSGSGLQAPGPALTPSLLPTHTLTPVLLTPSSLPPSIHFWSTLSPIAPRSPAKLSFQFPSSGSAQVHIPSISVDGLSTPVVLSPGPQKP
Conditions: protein: recombinant; tags: N-terminal GST; dsDNA, one strand shown. An outline of the steps:
as §1

The target of the next assay is T3, GABPA (Homo sapiens, UniProt Q06546 1-454).
T3 sequence: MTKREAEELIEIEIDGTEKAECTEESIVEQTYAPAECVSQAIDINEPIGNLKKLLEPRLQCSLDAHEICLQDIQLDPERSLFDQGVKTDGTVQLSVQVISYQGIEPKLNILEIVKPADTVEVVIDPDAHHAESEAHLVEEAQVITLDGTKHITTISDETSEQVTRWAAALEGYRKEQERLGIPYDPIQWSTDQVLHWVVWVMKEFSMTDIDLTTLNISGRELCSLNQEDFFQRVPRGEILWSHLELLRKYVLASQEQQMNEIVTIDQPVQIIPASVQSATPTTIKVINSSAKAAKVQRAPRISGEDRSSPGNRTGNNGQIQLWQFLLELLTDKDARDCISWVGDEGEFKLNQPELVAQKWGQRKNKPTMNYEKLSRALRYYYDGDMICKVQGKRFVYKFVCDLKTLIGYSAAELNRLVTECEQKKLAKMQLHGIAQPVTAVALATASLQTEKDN
Conditions: protein: recombinant; tags: N-terminal GST; dsDNA, one strand shown. The gist of the method:
as §1

The target of a further assay is T4, ERG (Homo sapiens, UniProt P11308 1-479).
T4 sequence: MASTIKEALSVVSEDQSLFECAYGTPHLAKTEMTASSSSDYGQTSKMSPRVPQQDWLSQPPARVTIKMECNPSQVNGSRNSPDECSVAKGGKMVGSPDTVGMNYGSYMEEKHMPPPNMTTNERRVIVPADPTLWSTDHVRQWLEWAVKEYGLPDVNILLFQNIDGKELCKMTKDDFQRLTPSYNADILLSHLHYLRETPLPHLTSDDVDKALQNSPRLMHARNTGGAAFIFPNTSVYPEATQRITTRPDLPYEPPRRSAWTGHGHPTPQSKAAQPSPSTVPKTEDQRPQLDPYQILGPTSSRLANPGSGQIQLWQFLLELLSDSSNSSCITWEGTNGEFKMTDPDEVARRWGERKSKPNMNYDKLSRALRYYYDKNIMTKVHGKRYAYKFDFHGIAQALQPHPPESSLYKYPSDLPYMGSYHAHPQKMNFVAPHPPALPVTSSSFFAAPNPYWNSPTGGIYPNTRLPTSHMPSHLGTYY
Conditions: protein: recombinant; tags: N-terminal GST; dsDNA, one strand shown. The gist of the method:
as §1

The target in a further assay is ELF1 (Homo sapiens, UniProt P32519 1-619). Conditions: protein: recombinant; tags: N-terminal GST; dsDNA, one strand shown. The gist of the method:
as §1

A further assay addresses T5, EHF (Homo sapiens, UniProt Q9NZC4 1-300).
T5 sequence: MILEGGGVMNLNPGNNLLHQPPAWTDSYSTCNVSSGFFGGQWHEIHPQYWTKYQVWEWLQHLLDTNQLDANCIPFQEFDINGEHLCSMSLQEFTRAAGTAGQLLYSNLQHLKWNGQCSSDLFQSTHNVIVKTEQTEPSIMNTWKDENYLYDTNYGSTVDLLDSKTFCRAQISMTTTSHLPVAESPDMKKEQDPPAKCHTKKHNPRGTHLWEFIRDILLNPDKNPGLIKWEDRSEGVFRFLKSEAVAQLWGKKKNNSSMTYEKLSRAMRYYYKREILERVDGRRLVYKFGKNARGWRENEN
Conditions: protein: recombinant; tags: N-terminal GST; dsDNA, one strand shown. The gist of the method: as §1

The target of another assay is SPI1 (Homo sapiens, UniProt P17947 1-270). Conditions: protein: recombinant; tags: N-terminal GST; dsDNA, one strand shown. The gist of the method:
as §1

A further assay concerns the target SPIB (Homo sapiens, UniProt Q01892 1-262). To be noted: protein: recombinant; tags: N-terminal GST; dsDNA, one strand shown. An outline of the steps:
as §1

In a further assay the target is T6, ELK3 (Homo sapiens, UniProt P41970 1-407).
T6 sequence: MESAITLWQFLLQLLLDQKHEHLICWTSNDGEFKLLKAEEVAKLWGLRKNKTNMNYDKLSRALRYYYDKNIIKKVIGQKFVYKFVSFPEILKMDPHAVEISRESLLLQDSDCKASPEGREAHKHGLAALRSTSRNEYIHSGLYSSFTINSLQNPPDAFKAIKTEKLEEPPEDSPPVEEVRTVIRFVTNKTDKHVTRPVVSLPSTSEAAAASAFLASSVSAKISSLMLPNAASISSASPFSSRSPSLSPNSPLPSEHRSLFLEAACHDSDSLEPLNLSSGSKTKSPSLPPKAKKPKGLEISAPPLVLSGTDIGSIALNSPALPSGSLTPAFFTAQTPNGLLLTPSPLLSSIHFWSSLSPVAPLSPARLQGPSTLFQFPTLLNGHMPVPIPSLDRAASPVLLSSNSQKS
Conditions: protein: recombinant; tags: N-terminal GST; dsDNA, one strand shown. An outline of the steps:
as §1

The next assay concerns the target T7, FEV (Homo sapiens, UniProt Q99581 1-238).
T7 sequence: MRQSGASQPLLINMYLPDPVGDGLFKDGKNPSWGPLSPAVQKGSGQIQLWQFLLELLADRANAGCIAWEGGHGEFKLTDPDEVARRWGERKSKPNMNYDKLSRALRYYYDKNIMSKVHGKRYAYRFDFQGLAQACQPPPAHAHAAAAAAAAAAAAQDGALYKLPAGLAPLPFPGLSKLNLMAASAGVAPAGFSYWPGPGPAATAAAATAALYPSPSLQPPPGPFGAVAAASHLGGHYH
Conditions: protein: recombinant; tags: N-terminal GST; dsDNA, one strand shown. An outline of the steps:
as §1

For a further assay, the target named is ETV5 (Homo sapiens, UniProt P41161 1-510). Conditions: protein: recombinant; tags: N-terminal GST; dsDNA, one strand shown. An outline of the steps: as §1
The target in the next assay is HSF1 (Homo sapiens, UniProt Q00613 1-529). To be noted: protein: recombinant; tags: N-terminal GST; chain copies: 3; dsDNA, one strand shown. An outline of the steps:
as §1

A further assay deals with T8, SPIC (Homo sapiens, UniProt Q8N5J4 1-248).
T8 sequence: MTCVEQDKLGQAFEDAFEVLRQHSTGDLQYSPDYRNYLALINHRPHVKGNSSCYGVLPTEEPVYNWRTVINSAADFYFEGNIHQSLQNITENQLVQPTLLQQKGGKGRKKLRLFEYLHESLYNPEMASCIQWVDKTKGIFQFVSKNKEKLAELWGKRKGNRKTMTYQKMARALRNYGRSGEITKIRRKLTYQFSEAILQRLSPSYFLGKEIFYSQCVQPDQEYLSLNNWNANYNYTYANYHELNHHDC
To be noted: protein: recombinant; tags: N-terminal GST; dsDNA, one strand shown. The gist of the method:
as §1

Another assay concerns the target ELF4 (Homo sapiens, UniProt Q99607 1-663). To be noted: protein: recombinant; tags: N-terminal GST; dsDNA, one strand shown. The gist of the method:
as §1

The target in a further assay is T9, ELK4 (Homo sapiens, UniProt P28324-2 1-405).
T9 sequence: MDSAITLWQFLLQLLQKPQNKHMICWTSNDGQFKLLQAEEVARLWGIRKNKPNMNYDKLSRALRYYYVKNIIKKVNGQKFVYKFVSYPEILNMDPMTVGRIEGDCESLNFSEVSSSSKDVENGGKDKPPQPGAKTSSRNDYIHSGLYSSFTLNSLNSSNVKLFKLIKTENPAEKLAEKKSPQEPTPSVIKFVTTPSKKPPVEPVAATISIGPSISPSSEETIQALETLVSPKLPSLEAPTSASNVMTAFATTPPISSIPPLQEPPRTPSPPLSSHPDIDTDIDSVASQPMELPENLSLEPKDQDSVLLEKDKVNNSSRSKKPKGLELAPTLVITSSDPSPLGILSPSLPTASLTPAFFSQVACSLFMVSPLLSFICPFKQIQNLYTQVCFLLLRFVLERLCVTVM
Conditions: protein: recombinant; tags: N-terminal GST; dsDNA, one strand shown. The gist of the method:
as §1

The next assay deals with T10, ETV2 (Homo sapiens, UniProt O00321 1-342).
T10 sequence: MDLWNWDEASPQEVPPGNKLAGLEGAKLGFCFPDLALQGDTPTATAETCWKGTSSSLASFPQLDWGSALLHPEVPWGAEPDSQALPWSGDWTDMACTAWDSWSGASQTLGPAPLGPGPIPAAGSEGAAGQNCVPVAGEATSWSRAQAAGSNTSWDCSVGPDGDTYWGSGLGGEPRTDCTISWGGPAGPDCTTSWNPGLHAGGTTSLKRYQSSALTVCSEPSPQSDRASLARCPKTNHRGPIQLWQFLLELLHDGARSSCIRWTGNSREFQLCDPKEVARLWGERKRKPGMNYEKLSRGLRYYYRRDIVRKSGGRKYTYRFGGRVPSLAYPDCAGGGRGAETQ
To be noted: protein: recombinant; tags: N-terminal GST; dsDNA, one strand shown. The gist of the method:
as §1

A further assay has as its target T11, ELF3 (Homo sapiens, UniProt P78545 1-371).
T11 sequence: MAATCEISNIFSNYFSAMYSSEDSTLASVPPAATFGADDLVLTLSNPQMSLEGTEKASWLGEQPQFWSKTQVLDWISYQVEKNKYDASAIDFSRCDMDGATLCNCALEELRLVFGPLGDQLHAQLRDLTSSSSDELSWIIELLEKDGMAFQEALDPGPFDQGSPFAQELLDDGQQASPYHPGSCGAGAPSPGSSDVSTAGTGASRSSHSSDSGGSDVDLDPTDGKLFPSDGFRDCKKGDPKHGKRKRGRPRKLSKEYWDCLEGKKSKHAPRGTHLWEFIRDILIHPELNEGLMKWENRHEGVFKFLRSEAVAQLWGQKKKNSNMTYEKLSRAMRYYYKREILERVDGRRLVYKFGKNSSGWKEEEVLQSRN
To be noted: protein: recombinant; tags: N-terminal GST; dsDNA, one strand shown. An outline of the steps: as §1

The next assay has as its target CRX (Homo sapiens, UniProt O43186 1-299). To be noted: protein: recombinant; tags: N-terminal GST; dsDNA, one strand shown. An outline of the steps:
as §1

Another assay addresses ETV1 (Homo sapiens, UniProt P50549 1-477). To be noted: protein: recombinant; tags: N-terminal GST; dsDNA, one strand shown. An outline of the steps: as §1

ELF4, sequence (Q99607 whole entry): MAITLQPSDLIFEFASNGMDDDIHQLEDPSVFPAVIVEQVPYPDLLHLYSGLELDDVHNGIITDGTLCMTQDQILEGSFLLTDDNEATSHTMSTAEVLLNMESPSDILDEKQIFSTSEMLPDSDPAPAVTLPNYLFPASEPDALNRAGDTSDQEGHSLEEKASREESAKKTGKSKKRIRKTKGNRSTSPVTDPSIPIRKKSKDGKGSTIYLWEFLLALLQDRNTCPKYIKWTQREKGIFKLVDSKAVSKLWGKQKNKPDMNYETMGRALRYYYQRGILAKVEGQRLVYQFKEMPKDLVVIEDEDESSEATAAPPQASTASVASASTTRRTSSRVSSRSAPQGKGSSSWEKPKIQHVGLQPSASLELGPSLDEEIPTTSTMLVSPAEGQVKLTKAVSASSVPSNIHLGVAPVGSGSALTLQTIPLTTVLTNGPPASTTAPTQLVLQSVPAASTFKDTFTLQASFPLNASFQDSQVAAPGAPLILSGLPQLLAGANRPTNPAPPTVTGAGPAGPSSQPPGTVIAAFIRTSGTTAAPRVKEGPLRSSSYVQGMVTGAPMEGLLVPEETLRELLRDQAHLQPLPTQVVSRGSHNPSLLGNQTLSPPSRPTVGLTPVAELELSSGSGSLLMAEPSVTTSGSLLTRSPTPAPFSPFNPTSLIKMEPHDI
ETV1, sequence (P50549 whole entry): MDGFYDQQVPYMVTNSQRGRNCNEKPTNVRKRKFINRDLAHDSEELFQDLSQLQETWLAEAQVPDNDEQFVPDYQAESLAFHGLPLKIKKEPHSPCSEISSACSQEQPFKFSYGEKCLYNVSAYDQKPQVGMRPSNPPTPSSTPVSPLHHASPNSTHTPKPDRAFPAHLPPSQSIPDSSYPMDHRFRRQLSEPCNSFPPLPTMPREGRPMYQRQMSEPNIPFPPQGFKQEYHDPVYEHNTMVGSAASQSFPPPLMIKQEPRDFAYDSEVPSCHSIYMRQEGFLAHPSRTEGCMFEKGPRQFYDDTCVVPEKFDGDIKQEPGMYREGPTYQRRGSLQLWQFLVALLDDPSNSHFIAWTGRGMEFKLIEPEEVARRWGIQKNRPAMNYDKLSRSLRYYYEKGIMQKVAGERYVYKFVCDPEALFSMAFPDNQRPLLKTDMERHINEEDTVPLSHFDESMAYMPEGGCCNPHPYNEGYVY
SPIB, sequence (Q01892 whole entry): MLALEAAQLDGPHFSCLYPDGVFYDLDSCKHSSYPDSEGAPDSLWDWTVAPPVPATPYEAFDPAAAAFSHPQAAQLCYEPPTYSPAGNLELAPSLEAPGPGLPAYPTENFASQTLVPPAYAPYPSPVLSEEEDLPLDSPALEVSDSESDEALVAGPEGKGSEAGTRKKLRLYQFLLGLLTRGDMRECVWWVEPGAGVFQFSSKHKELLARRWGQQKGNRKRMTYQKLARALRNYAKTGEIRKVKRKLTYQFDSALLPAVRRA
CRX, sequence (O43186 whole entry): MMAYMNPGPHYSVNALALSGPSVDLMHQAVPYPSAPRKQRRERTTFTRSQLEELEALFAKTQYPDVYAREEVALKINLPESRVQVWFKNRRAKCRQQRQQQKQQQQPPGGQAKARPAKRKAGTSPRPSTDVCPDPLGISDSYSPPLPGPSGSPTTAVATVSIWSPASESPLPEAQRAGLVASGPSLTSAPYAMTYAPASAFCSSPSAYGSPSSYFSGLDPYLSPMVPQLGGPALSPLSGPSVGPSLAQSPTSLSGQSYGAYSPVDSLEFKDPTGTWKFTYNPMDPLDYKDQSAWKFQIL
HSF1, sequence (Q00613 whole entry): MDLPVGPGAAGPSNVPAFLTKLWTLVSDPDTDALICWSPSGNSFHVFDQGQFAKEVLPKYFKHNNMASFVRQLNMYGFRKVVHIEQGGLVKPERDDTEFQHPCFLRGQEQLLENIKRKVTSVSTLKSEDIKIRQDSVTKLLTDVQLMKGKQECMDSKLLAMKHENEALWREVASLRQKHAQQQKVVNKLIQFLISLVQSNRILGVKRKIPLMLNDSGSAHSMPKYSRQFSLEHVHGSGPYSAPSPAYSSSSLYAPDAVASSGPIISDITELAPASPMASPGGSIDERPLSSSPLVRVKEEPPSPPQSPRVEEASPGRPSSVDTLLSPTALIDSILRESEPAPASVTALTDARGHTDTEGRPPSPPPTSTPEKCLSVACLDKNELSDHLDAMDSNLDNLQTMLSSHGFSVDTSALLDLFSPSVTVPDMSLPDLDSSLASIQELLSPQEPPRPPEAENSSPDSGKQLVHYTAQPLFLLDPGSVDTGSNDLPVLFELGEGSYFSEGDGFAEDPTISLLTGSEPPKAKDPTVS
ELF1, sequence (P32519 whole entry): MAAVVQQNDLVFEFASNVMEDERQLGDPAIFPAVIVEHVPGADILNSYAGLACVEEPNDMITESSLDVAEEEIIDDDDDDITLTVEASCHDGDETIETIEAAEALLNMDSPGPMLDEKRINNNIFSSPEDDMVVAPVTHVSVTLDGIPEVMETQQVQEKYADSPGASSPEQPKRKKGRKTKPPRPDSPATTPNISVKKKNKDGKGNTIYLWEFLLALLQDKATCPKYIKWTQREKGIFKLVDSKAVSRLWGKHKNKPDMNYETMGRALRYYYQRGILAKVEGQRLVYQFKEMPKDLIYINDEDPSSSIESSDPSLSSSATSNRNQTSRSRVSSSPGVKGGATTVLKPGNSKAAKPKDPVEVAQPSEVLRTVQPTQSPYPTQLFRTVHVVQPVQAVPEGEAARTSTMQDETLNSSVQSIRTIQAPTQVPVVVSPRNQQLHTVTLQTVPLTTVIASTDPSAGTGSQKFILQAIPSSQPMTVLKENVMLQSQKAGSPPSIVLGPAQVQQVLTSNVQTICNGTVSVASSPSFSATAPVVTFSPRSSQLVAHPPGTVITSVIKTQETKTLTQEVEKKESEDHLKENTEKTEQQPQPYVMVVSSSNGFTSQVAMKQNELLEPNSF
ETV5, sequence (P41161 whole entry): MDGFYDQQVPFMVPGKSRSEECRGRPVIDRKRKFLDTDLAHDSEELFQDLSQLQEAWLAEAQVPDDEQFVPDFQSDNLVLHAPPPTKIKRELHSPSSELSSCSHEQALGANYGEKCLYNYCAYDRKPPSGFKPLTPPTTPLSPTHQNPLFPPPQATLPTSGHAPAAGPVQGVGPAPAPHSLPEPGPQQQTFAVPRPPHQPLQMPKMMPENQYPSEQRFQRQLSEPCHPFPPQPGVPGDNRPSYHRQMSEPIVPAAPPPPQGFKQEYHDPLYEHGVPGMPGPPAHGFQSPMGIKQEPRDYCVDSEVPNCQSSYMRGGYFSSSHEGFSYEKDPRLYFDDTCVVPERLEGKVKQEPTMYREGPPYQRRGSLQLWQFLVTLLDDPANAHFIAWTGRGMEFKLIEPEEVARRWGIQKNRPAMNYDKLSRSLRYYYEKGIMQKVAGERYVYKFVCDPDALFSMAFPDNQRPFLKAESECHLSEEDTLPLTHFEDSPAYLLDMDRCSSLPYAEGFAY

Consider ATAGTT, for which the binding signal with FLI1 is 1.18 fold enrichment (6-mer frequency, TF over GST control); with ELK1 it was 1.16 fold enrichment (6-mer frequency, TF over GST control); with GABPA, 1.16 fold enrichment (6-mer frequency, TF over GST control); in the assay with ERG, 1.18 fold enrichment (6-mer frequency, TF over GST control); with ELF1 it was 1.16 fold enrichment (6-mer frequency, TF over GST control); in the assay with EHF, 1.18 fold enrichment (6-mer frequency, TF over GST control). In addition, the binding signal with SPI1 is 1.11 fold enrichment (6-mer frequency, TF over GST control); with SPIB, 1.2 fold enrichment (6-mer frequency, TF over GST control); with ELK3, 1.11 fold enrichment (6-mer frequency, TF over GST control); with FEV, 1.11 fold enrichment (6-mer frequency, TF over GST control); with ETV5, 1.25 fold enrichment (6-mer frequency, TF over GST control); with HSF1 it was 1.15 fold enrichment (6-mer frequency, TF over GST control). For the same sequence, the binding signal was 1.14 fold enrichment (6-mer frequency, TF over GST control) in the assay with SPIC; 1.18 fold enrichment (6-mer frequency, TF over GST control) with ELF4; 1.39 fold enrichment (6-mer frequency, TF over GST control) in the assay with ELK4; 1.14 fold enrichment (6-mer frequency, TF over GST control) with ETV2; 1.29 fold enrichment (6-mer frequency, TF over GST control) with ELF3; 1.1 fold enrichment (6-mer frequency, TF over GST control) with CRX. In addition, the binding signal in the assay with ETV1 is 1.11 fold enrichment (6-mer frequency, TF over GST control).
